{"source": "patent US20060069055", "about": "“Delivery of polynucleotides” (published 2006)", "data": [{"target": "NF-kB p65/p50 heterodimer (Homo sapiens, UniProt Q04206;P19838 Q04206:1-551,P19838:1-433)", "sequence (Q04206 whole entry, chain 1 of 2)": "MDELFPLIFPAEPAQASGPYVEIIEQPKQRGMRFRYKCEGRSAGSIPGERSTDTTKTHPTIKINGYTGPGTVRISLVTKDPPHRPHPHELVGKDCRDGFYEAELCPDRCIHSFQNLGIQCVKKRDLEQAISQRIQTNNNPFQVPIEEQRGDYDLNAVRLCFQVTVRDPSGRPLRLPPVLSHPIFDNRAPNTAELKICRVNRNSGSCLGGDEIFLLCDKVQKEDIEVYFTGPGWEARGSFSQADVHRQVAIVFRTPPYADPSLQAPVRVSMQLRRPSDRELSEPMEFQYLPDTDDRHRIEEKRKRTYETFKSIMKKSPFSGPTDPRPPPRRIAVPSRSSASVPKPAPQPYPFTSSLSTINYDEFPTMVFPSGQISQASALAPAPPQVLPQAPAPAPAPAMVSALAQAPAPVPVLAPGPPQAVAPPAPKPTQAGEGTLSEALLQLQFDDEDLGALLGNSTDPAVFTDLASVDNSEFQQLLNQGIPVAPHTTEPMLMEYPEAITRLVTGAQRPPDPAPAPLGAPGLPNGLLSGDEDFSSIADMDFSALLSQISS", "sequence (P19838 1-433, chain 2 of 2)": "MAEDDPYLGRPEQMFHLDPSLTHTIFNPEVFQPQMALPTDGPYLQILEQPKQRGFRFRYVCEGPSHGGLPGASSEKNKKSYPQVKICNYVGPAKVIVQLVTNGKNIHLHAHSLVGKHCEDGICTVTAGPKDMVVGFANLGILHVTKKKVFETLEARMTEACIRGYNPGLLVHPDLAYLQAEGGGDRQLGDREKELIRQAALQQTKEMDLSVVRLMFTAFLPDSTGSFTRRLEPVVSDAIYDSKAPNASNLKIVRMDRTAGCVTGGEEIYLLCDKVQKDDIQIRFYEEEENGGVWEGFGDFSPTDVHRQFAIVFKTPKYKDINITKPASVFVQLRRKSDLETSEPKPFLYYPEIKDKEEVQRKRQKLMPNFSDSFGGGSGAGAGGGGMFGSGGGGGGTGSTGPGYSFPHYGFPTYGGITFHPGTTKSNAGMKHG", "assay": "EMSA", "conditions": "protein: extract; tags: nuclear extract of LPS-stimulated THP-1 cells; dsDNA, one strand shown", "source_text": "The EMSA assay was employed to characterize oligonucleotide decoys for the NF-κB transcription factor. […] Using the above modified oligonucleotides to compete for binding for the above-mentioned NF-κB family members, it was possible to compare the binding affinity of these oligonucleotides against the high affinity radiolabeled probe and each other. This assay has also enabled the design of a decoy which selectively binds particular members of the NF-κB family. By using increasing concentrations of various oligonucleotides, it was observed that, by deleting or changing targeted residues in the binding site, it was possible to specifically decrease the binding of the decoy molecule to p50/p50 homodimers, while retaining the affinity for p65/p50 and cRel/p50 heterodimers.\nThe NF-κB gel shift assays (EMSA) were performed as follows. A double-stranded oligonucleotide containing a consensus NF-κB binding site (5′ […].GGC 3′) (SEQ ID NO: 26) was end-labeled with γ³²P-ATP using T4 Polynucleotide Kinase (Promega). One microgram of a nuclear extract prepared from LPS stimulated THP-1 cells (human monocyte cell line) was incubated with 35 fmol of radiolabeled probe in the presence or absence of competing unlabeled NF-κB double-stranded oligonucleotides (dsODN) or scrambled dsODN. The incubations were carried out at room temperature for 30 minutes in a 20 μl reaction volume composed of 10 mM Tris-HCl pH 8, 100 mM KCL, 5mM MgC12, 2mM DTT, 10% Glycerol, 0.1% NP-40, 0.025% BSA and 1 μg Poly-dIdC. The reactions were loaded onto a 6% polyacrylamide gel, subjected to electrophoresis and dried. The dried gels were imaged and quantitated using a Typhoon 8600 Phosphorlmager (Amersham) and ImageQuant software. The identity of the NF-κB proteins contained in complexes bound to the radiolabeled oligonucleotide probe were identified by pre-incubating the reactions for 5 minutes with individual antibodies specific for each member of the NF-κB family prior to the addition of the radiolabeled probe.", "units": {"IC50": "fold molar excess"}, "values": [{"sequence": "AGTTGAGGATTTCCCAGGC", "IC50": 54}, {"sequence": "TCGGACTTTCCTC", "IC50": 81}, {"sequence": "TTGAGGACTTTCCAGGC", "IC50": 87}, {"sequence": "AGTTGAGGATTTCCAGGC", "IC50": 73}, {"sequence": "TGAGGACTTTCCAGGC", "IC50": 93}, {"sequence": "TCGGATTTCCTC", "IC50": 74}, {"sequence": "TTGAGGACTTTCCAGGCTC", "IC50": 87}, {"sequence": "ATGGACTTTCCGT", "IC50": 72.5}, {"sequence": "TGAGGACTTTCCAGGCTC", "IC50": 92}]}]}
